Structures can show the parent of a compound that is named as a salt.
These compounds were tested on U-2932 (assay: growth inhibition by drug plus 177Lu-lilotomab satetraxetan (1 - RLU/untreated control) (fraction); higher = stronger inhibition). Conditions: 10 nM; time (day): 3; 177Lu-lilotomab satetraxetan 1 ug/ml.
In short: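 Plates pre-printed with the Selleck Cambridge Cancer Compound library at 10/100 nM (RIVA) or 10/1,000 nM (U-2932) received 3,000 cells/well. These cells had been washed after 18 h untreated or with a radiolabelled anti-CD37 antibody conjugate (~600 MBq/mg; 0.5 µg/ml RIVA, 1 µg/ml U-2932). Growth inhibition was obtained from RealTime-Glo luminescence in relation to untreated no-drug wells. Each daily read from day 3, taken after 1 h at 37°C, was converted as 1 − RLU/mean of 48 such wells per plate.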
`CNCc1ccc(-c2[nH]c3cc(F)cc4c3c2CCNC4=O)cc1` was tested, and the “growth inhibition by drug plus 177Lu-lilotomab satetraxetan” value (shortened to “growth inhibition”) was 0.05. `O=C(O)c1ccc(-c2c[nH]c3ncc(-c4ccccc4)cc23)cc1C1CCCC1` was tested, and the “growth inhibition” value was -0.00975. In the case of `CC(=O)c1c(C)c2cnc(Nc3ccc(N4CCNCC4)cn3)nc2n(C2CCCC2)c1=O`, the “growth inhibition” value was -0.0112. For `CCN(CC)CCCCNc1ncc2cc(-c3cc(OC)cc(OC)c3)c(NC(=O)NC(C)(C)C)nc2n1`, the “growth inhibition” value was -0.0428. For `CCC(C)(C)C(=O)O[C@H]1C[C@@H](C)C=C2C=C[C@H](C)[C@H](CC[C@@H]3C[C@@H](O)CC(=O)O3)[C@H]21` [Simvastatin (Zocor)], the “growth inhibition” value was -0.0665. In the case of `CC[C@H](Nc1ncnc2[nH]cnc12)c1nc2cccc(F)c2c(=O)n1-c1ccccc1`, the “growth inhibition” value was -0.0906. For `CC(C=CC(=O)NO)=CC(C)C(=O)c1ccc(N(C)C)cc1` (stereo not drawn) [Trichostatin A (TSA)], the “growth inhibition” value was 0.0166. In the case of `COc1ccc2c3n(c(=NC(=O)c4cccnc4)nc2c1OC)CCN3`, the “growth inhibition” value was 0.021. `NC(=O)c1ccc(-c2nc(-c3ccccn3)c(-c3ccc4c(c3)OCO4)[nH]2)cc1` was tested, and the “growth inhibition” value was 0.0841. `CNC(=O)c1cc(Oc2ccc(NC(=O)Nc3ccc(Cl)c(C(F)(F)F)c3)c(F)c2)ccn1` [Regorafenib (BAY 73-4506)] was tested, and the “growth inhibition” value was 0.125. With `Cc1cnc(Nc2ccc(OCCN3CCCC3)cc2)nc1Nc1cccc(S(=O)(=O)NC(C)(C)C)c1` the “growth inhibition” value was -0.0587. In the case of `CCOc1ccc(Nc2nc(-c3c(C)nc4ccccn34)cs2)cc1`, the “growth inhibition” value was 0.151. With `CC(C)C[C@H](NC(=O)[C@H](Cc1ccccc1)NC(=O)c1cnccn1)B(O)O` [Bortezomib (Velcade)] the “growth inhibition” value was 0.952. `O=C1CN2Cc3c(ccc(Cl)c3Cl)N=C2N1` [Anagrelide] was tested, and the “growth inhibition” value was 0.101. For `Cc1cc(Nc2cc(N3CCN(C)CC3)nc(/C=C/c3ccccc3)n2)n[nH]1`, the “growth inhibition” value was -0.149. `CCc1cc(Nc2nccc(-c3c(-c4ccc(OC)c(C(=O)Nc5c(F)cccc5F)c4)nc4ccccn34)n2)c(OC)cc1N1CCC(N2CCN(S(C)(=O)=O)CC2)CC1` was tested, and the “growth inhibition” value was -0.00397. With `O=C1CN2Cc3c(ccc(Cl)c3Cl)N=C2N1` [Anagrelide hydrochloride] the “growth inhibition” value was 0.101. In the case of `O=C(NCCCNc1nc(Nc2cccc(NC(=O)N3CCCC3)c2)ncc1I)c1cccs1`, the “growth inhibition” value was 0.198. For `CCC[C@H](NC(=O)/C(C#N)=C/c1cccc(Br)n1)c1ccccc1`, the “growth inhibition” value was 0.0639. With `COc1cc2nc(N3CCCN(C)CC3)nc(NC3CCN(Cc4ccccc4)CC3)c2cc1OC` the “growth inhibition” value was 0.0951. `C#Cc1cccc(Nc2ncnc3cc(OCCOC)c(OCCOC)cc23)c1` [Erlotinib HCl] was tested, and the “growth inhibition” value was 0.195. `CN(C)c1ccccc1CN1CCCN(Cc2ccccc2N(C)C)C1c1ccncc1` was tested, and the “growth inhibition” value was -0.0506. In the case of `COc1cc2c(NC3CCN(C)CC3)nc(N3CCCN(C)CC3)nc2cc1OCCCN(C)C`, the “growth inhibition” value was -0.0493. For `COc1ccc(COc2cc3oc(=O)c4cc(C(C)O)ccc4c3cc2OC)cc1` (stereo not drawn) [Palomid 529], the “growth inhibition” value was -0.0294. `CO[C@@H](C(=O)N1Cc2[nH]nc(NC(=O)c3ccc(N4CCN(C)CC4)cc3)c2C1)c1ccccc1` was tested, and the “growth inhibition” value was 0.00406. For `Cn1cc(C2=C(c3ccc(Cl)cc3Cl)C(=O)NC2=O)c2ccccc21`, the “growth inhibition” value was -0.0696. With `CCc1ccc(CCOc2ccc(CC3SC(=O)NC3=O)cc2)nc1` (stereo not drawn) [Pioglitazone (Actos)] the “growth inhibition” value was -0.113. `O=C(O)C1(C(=O)O)CCC1.[NH2-].[NH2-].[Pt+2]` [Carboplatin] was tested, and the “growth inhibition” value was -0.0315. In the case of `CS(=O)(=O)c1ccc(C(=O)Nc2ccc(Cl)c(-c3ccccn3)c2)c(Cl)c1` [Vismodegib (GDC-0449)], the “growth inhibition” value was 0.055. In the case of `OCCn1cc(-c2ccc3c(c2)CC/C3=N\O)c(-c2ccncc2)n1`, the “growth inhibition” value was -0.00182. `CC[C@@H]1C(=O)N(C)c2cnc(Nc3ccc(C(=O)NC4CCN(C)CC4)cc3OC)nc2N1C1CCCC1` was tested, and the “growth inhibition” value was 0.814. `CC[C@]1(O)C[C@H]2CN(CCc3c([nH]c4ccccc34)[C@@](C(=O)OC)(c3cc4c(cc3OC)N(C=O)[C@H]3[C@@](O)(C(=O)OC)[C@H](OC(C)=O)[C@]5(CC)C=CCN6CC[C@]43[C@@H]65)C2)C1` [Vincristine] was tested, and the “growth inhibition” value was 0.958. For `CC(C)(C)c1ccc(S(=O)(=O)/C=C/C#N)cc1`, the “growth inhibition” value was -0.0145. `Cc1cn(-c2cc(NC(=O)c3ccc(C)c(Nc4nccc(-c5cccnc5)n4)c3)cc(C(F)(F)F)c2)cn1` [Nilotinib (AMN-107)] was tested, and the “growth inhibition” value was -0.0417. `CC(C)(C#N)c1cc(Cn2cncn2)cc(C(C)(C)C#N)c1` [Anastrozole] was tested, and the “growth inhibition” value was 0.0156. `C=CCn1c(=O)c2cnc(Nc3ccc(N4CCN(C)CC4)cc3)nc2n1-c1cccc(C(C)(C)O)n1` was tested, and the “growth inhibition” value was -0.0165. With `Cn1cnc(N)c2ncnc1-2` [3-Methyladenine] the “growth inhibition” value was 0.0187. With `CCc1c2c(nc3ccc(OC(=O)N4CCC(N5CCCCC5)CC4)cc13)-c1cc3c(c(=O)n1C2)COC(=O)[C@]3(O)CC` [Irinotecan HCl Trihydrate (Campto)] the “growth inhibition” value was 0.0165.

Source: the supplement of paper PMC6897291
